Assay results from PubChem BioAssay AID504333 (National Center for Advancing Translational Sciences (NCATS), 2011).
The whole screen tested about 360,000 compounds, of which about 16,000 (4.4%) were called active. Roughly 9% stayed inconclusive and do not appear here. Calls follow the shape of the dose curve; as a rule, active = well fitted inhibition curve with a large enough effect; inconclusive = small, poorly fitted or top-dose-only effect; inactive = no such curve, though single readings can be large or run the other way. The entries come from a sample that favours actives as a whole.

What follows are molecules tested against Bromodomain adjacent to zinc finger domain protein 2B (Homo sapiens) (UniProt Q9UIF8) (assay: qHTS Assay for Inhibitors of BAZ2B). Conditions: AlphaScreen BAZ2B-H3K14Ac peptide displacement; series mostly up to 114 µM; activity change, negative = inhibition: at the top concentration.
In short: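 BAZ2B (50 nM) with biotin-H3(5-23)K14Ac peptide (50 nM) in PBS pH 7.4, 0.01% Tween-20, preformed 30 min, then compound 30 min at room temperature; top concentration 110uM. AlphaScreen streptavidin donor/nickel chelate acceptor beads (10 ug/mL final), 20 min dark, signal read.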
% is scaled to controls: 0 for no effect and ±100 for the full control effect; potency is read from the fitted curve at half-maximal effect.
Also: nearly all actives have a fitted effect of over 60% in size.

Chain of Bromodomain adjacent to zinc finger domain protein 2B (Homo sapiens) (Q9UIF8 whole entry, looked up, the tested form may be a part): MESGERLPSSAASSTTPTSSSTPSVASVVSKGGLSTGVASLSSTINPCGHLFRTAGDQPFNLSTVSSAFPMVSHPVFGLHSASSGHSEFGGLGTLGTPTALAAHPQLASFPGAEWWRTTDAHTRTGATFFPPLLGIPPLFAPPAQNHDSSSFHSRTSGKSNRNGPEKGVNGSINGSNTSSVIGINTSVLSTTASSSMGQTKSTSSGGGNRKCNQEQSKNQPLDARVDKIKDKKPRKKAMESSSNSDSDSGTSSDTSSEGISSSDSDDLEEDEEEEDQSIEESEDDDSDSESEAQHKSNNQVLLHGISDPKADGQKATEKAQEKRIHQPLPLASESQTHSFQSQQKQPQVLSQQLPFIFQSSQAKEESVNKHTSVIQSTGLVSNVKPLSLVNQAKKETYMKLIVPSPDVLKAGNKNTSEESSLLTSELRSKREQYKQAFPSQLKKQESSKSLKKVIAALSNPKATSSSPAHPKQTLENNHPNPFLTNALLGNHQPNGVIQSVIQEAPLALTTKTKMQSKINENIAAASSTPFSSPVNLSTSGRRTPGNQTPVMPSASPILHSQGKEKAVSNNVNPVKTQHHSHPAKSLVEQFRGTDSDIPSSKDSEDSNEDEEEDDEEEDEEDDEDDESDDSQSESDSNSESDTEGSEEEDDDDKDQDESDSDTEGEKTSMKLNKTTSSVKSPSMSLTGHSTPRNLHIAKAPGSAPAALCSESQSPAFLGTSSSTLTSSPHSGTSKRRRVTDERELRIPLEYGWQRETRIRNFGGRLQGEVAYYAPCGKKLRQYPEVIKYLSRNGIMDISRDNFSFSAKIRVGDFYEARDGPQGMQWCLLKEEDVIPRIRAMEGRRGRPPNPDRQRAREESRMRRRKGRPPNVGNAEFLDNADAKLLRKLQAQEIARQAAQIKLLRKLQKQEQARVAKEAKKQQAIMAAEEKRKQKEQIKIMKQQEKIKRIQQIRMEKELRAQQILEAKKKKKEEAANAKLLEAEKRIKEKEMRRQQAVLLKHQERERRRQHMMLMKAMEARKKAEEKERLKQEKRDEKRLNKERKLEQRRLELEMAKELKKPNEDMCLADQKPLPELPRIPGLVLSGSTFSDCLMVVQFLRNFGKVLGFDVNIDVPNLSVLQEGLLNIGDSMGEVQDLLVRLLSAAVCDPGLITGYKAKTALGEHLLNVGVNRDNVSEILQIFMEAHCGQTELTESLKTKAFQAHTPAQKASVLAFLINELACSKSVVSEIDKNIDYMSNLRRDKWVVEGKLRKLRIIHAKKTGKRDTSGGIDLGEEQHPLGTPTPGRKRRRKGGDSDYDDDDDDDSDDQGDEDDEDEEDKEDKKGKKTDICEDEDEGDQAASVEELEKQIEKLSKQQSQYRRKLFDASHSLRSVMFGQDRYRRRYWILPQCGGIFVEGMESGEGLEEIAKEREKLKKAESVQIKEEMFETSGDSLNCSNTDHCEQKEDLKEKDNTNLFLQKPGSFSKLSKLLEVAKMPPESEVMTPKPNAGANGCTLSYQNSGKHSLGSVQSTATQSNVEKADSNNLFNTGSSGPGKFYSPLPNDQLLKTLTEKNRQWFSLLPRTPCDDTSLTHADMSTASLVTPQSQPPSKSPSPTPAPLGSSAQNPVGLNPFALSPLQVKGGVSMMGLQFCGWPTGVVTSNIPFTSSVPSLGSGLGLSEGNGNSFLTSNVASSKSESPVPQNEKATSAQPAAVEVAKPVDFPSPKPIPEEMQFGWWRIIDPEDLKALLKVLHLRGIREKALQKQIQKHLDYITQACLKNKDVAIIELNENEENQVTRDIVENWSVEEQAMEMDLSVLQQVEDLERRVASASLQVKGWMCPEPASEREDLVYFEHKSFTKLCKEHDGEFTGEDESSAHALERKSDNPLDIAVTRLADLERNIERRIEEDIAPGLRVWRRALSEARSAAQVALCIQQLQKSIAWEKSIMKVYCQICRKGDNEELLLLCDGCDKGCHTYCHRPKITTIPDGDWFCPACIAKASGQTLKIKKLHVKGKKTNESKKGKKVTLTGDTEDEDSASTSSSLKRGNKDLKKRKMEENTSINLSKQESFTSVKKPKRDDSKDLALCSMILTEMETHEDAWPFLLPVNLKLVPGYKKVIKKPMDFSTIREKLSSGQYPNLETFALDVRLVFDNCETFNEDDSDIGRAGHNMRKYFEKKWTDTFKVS

SMILES | activity change, negative = inhibition | Potency
O=C(O)CCC(=O)N(Cc1cccs1)Cc1cccs1 |  | 56.2 µM (active)
CCOC(=O)C1=C(C)N=C2c3ccccc3C(=O)C2C1c1ccc(Br)cc1 (centres undefined) |  | 22.4 µM (active)
C=CS(=O)c1sc(Cl)c(N2CCOCC2)c1[N+](=O)[O-] (centres undefined) |  | 39.8 µM (active)
CCCCCn1c(=O)[nH]c2cc(C(=O)Nc3ccc(F)cc3)ccc2c1=O | -13.7% (inactive) | 
CN(C)CCCN(C(=O)c1ccc(S(=O)(=O)N2CCCCCC2)cc1)c1nc2ccc(Br)cc2s1 |  | 28.2 µM (active)
Oc1ccc(Br)cc1C=Nc1ccc2[nH]ncc2c1 | -29.7% (inactive) | 
Cc1ccc(Cl)cc1-n1ncc2c(N3CCC(C(N)=O)CC3)ncnc21 | -1.64% (inactive) | 
Cc1ccc(C)c(Nc2nnc(-c3ccc(C)c(S(=O)(=O)N4CCCCC4)c3)c3ccccc23)c1 | -2.85% (inactive) | 
COc1ccc(C(=O)Nc2nonc2-c2ccc(OC)c(OC)c2)cc1Cl | 5.28% (inactive) | 
Cc1c(Cl)cccc1NC(=O)CCS(=O)(=O)c1ccc2c(c1)oc(=O)n2C | 5.14% [at 57.1 µM] (inactive) | 
COc1ccc(C(=O)C2CCCN(Cc3ccc4nonc4c3)C2)c(C)c1 (centres undefined) | 4.01% (inactive) | 
COc1ccc(C)cc1NC(=O)COCc1cc(-c2cccs2)on1 | 33.5% (inactive) | 
Cc1ccccc1C(=O)Nc1ccc(N2CCCCCC2)cc1 |  | 31.6 µM (active)
NC(=O)CSc1nnc(NC(=O)c2ccc(Br)o2)s1 |  | 56.2 µM (active)
S=c1[nH]nc(COc2ccccc2)n1-c1ccccc1 | -0.261% (inactive) | 
CN1CCN(C2(CNC(=O)COc3ccc(C(C)(C)C)cc3)CCCCC2)CC1 | -24.8% (inactive) | 
Cc1ccc(CN(C(=O)c2ccccc2[N+](=O)[O-])c2ccccn2)cc1 | -24.1% (inactive) | 
CN(C)c1ccc(N/C=C/C(=O)C(F)(F)F)cc1 |  | 28.2 µM (active)
Cc1ccc(NC(=O)CSc2nc3c([nH]c4ccccc43)c(=O)n2-c2ccccc2)c(C)c1 | -1.13% (inactive) | 
Cc1ccc(-n2ncc3c(N4CCC(C(N)=O)CC4)ncnc32)cc1 | -0.637% (inactive) | 
Cc1ccc(Cl)cc1N(C)C(=O)Cn1nc(Cc2cccnc2)c2ccccc2c1=O | -25.1% (inactive) | 
O=C(Nc1ccc(C(=O)O)c(O)c1)c1ccccc1 | -17.5% (inactive) | 

SMILES | activity change, negative = inhibition | Potency
CCC1CCCCN1Cc1c(O)ccc2c(=O)c(Oc3ccccc3Cl)c(C(F)(F)F)oc12 (centres undefined) | 8.59% [at 57.1 µM] (inactive) | 
COc1ccccc1CN1CCC(CNC(=O)c2cnn(-c3ccccc3Cl)c2C2CCN(C(=O)OC(C)(C)C)CC2)CC1 | -2.36% [at 57.1 µM] (inactive) | 
COc1ccc(Cl)cc1NC(=O)Cn1c(=O)c2ccccc2n2nncc12 | -22.9% (inactive) | 
CCC(=O)N1N=C(c2ccc(OC)cc2)CC1c1cn(-c2ccccc2)nc1-c1cccs1 (centres undefined) | -5.53% (inactive) | 
COC(=O)c1cnn(-c2ccc(C(=O)Nc3ccc(OC(F)(F)F)cc3)cc2)c1N | 2.8% (inactive) | 
O=C(NCc1cccnc1)c1cn(-c2ccccc2)nc1-c1cccs1 | 5.33% (inactive) | 
CCOC(=O)c1ccc(NC(=O)c2c(NCc3cccs3)sc3c2CCCC3)cc1 |  | 28.2 µM (active)
CC[C@@H](C)[C@@H](C(=O)N1CCN(C(=O)OC(C)(C)C)CC1)n1cc(CCC(=O)O)nn1 | 0.303% (inactive) | 
COc1ccc(-c2nnc3n2CCCCC3)cc1 | 0.531% (inactive) | 
Cc1ccc(COc2ccc(/C=N/NC(=O)CN3CCCCC3)cc2)cc1 | -21.8% (inactive) | 
C/C(=N/NC(=O)c1ccn(C)n1)c1ccncc1 | -32% (inactive) | 
CC1CCN(c2oc(-c3ccccc3F)nc2C#N)CC1 |  | 14.1 µM (active)
CN(C)C(=O)c1coc2nc3ccccc3nc12 | -3.28% (inactive) | 
Cc1nc(SCCOc2ccc(Cl)cc2)[nH]c(=O)c1Cc1ccccc1 | 0.0225% (inactive) | 
Cc1ccccc1NC(=O)Cn1c(=O)n(CCCCC(=O)NCc2ccccc2Cl)c(=O)c2ccccc21 | 1.21% (inactive) | 
C=CCn1c2ccccc2c2nnc(SC(CC)C(=O)Nc3nc(C)c(C(=O)OCC)s3)nc21 (centres undefined) | 0.0442% (inactive) | 
COc1ccc(CNc2nc(-c3ccc(Cl)cc3)cc(C(F)(F)F)n2)cc1 | 146% (inactive) | 
Cc1ccc(-n2nc3c(=O)n(C(C)C(=O)NCc4ccc5c(c4)OCO5)nc(C)c3c2C)cc1 (centres undefined) |  | 79.4 µM (active)
O=C(CNCc1ccco1)Nc1cc(S(=O)(=O)N2CCOCC2)ccc1N1CCCC1 |  | 50.1 µM (active)
Cc1cc(C)cc(OCC(=O)Nc2nc(-c3ccc(F)cc3)ns2)c1 | -2.4% (inactive) | 
Cc1[nH]n(C)c(=O)c1N=Nc1ccc(S(C)(=O)=O)cc1 | -19.1% (inactive) | 
O=C(NCc1ccccn1)c1ccc2nc(-c3ccco3)c(-c3ccco3)nc2c1 |  | 11.2 µM (active)

SMILES | activity change, negative = inhibition | Potency
CCc1nc(-c2cc(S(=O)(=O)N3CCN(c4ccc(OC)cc4)CC3)ccc2OC)no1 | -33.9% (inactive) | 
O=C(C1CCN(Cc2ccc(Cl)cc2)CC1)N1CCN(Cc2ccc3c(c2)OCO3)CC1 |  | 50.1 µM (active)
CC1(C)NC(=O)N(CCOc2cccc(Oc3ccccc3)c2)C1=O | 2.52% (inactive) | 
COC(=O)c1cnc(N2CCN(c3ccccc3OC)CC2)c2ccccc12 | 42.6% (inactive) | 
COc1ccc(NC(=O)COCc2cc(-c3ccco3)on2)cc1 | 4.22% (inactive) | 
CCOC(=O)c1ccc(NC(=O)c2ncn(-c3ccccc3)n2)cc1 | 1.63% (inactive) | 
O=C(CSc1ncc(-c2ccccc2)[nH]1)Nc1ccc(F)cc1F | -39% (inactive) | 
C=CCc1cc(C)ccc1OCCCn1ccnc1 |  | 31.6 µM (active)
Cc1ccc(NC(=O)c2cc3ccccc3o2)cc1 | -1.9% (inactive) | 
CCc1cccc(C)c1Nc1c(-c2ccc(N(C)C)cc2)nc2ncccn12 |  | 10 µM (active)
O=C1c2ccccc2C(=O)C1c1ccccc1F | -9.2% (inactive) | 
Cc1cc([N+](=O)[O-])ccc1NC1CCCC1 | -0.979% (inactive) | 
CCN1/C(=C\c2ccc3ccccc3[n+]2CC)Sc2cc(C)ccc21 |  | 50.1 µM (active)
CC(=O)NCc1ccc(-c2csc(NC(=O)CCCc3nc4ccccc4c(=O)[nH]3)n2)cc1 | -1.79% (inactive) | 
CCN(CCCNC(=O)c1ccc2c(c1)NC(=O)CN2C)c1cccc(C)c1 |  | 50.1 µM (active)
COc1ccc(CCC(=O)NCc2ccc3c(c2)CCN3C(=O)c2ccc(F)cc2)cc1 | -1.32% (inactive) | 
CC1=C(c2ccc(C)c(C)c2)S(=O)(=O)NC1=NCc1ccccc1Cl | -20.8% (inactive) | 
Cc1cc(C)cc(OC(C)C(=O)Nc2nc3c(s2)CCCC3)c1 (centres undefined) | -7.96% (inactive) | 
CCOC(=O)c1ccc(NC(=O)CCS(=O)(=O)c2ccc(C)cc2)cc1 | 6.69% [at 57.1 µM] (inactive) | 
COc1cccc(OC)c1OCCN1CCN(C(=O)c2ccco2)CC1 | -6.15% (inactive) | 
O=C(CCc1ccccc1)NNc1ccc(F)cc1 | -4.02% (inactive) | 
CCOC(=O)N1CCc2c(sc(NCc3cccc(F)c3)c2C(=O)Nc2ccccc2OCC)C1 | -24.5% (inactive) | 

SMILES | activity change, negative = inhibition | Potency
Cc1ccc(O)c(NC(=O)CCS(=O)(=O)c2nc(-c3ccc4c(c3)OCO4)cc(C(F)(F)F)n2)c1 | -27% (inactive) | 
CCc1ccc(C2C(C(=O)Nc3ccccc3)=C(C)Nc3c(C(=O)Nc4ccc(C)cc4)cnn32)cc1 (centres undefined) | 8.98% [at 57.1 µM] (inactive) | 
OC(COCc1ccco1)CN1CCN(c2ccccc2)CC1 (centres undefined) |  | 89.1 µM (active)
CC(C)c1ccc(Nc2nnc(SCC(=O)c3nnc(-c4ccccc4)o3)s2)cc1 |  | 35.5 µM (active)
COc1cc(C(=O)NCCc2csc3nc(-c4ccccc4C)nn23)cc(OC)c1OC | 5.94% (inactive) | 
O=C(CN1C(=O)S/C(=C\c2ccccc2Cl)C1=O)NC1C=CS(=O)(=O)C1 (centres undefined) | -14.2% (inactive) | 
CN(C(=O)CSc1nc2ccccc2n1Cc1ccccc1C#N)c1ccccc1 | -36.5% (inactive) | 
Cn1c(=O)c2c(nc(SCC(=O)Nc3ccc(F)cc3)n2Cc2ccc(Cl)cc2)n(C)c1=O | 2.76% (inactive) | 
O=C(CN1C(=O)COc2ccccc21)NCCN1CCc2ccccc2C1 | -19.6% (inactive) | 
Cc1ccc2cccc(NC(=O)c3ccc(OC(C)C)cc3)c2n1 | -7.03% (inactive) | 
COc1cccc(S(=O)(=O)NCc2ccc(C(=O)NCc3ccccn3)cc2)c1 | -1.71% (inactive) | 
O=C(Nc1cc(C(F)(F)F)ccc1Cl)c1nc2ccccc2nc1N1CCCCC1 | -31.3% (inactive) | 
COc1cc(CN2CC(C)CC(C)C2)cc([N+](=O)[O-])c1O (centres undefined) | -4.76% (inactive) | 
O=C1N/C(=C/c2cccn2-c2ccccc2)C(=O)N1c1cccc(Cl)c1 | -0.902% (inactive) | 
Cc1ccc(CNC(=O)CCc2c(C)nc3c(c(C)nn3-c3ccccc3)c2C)cc1 | -0.737% (inactive) | 
O=C(Nc1cccnc1)c1ccc(Cl)cc1[N+](=O)[O-] | -25.8% (inactive) | 
COc1ccccc1N1CCN(c2ccc(=O)n(CC(=O)NCc3ccc(OC(C)C)cc3)n2)CC1 | -12.3% (inactive) | 
O=C(Cn1c(=O)n(Cc2ccccc2)c(=O)c2sc3ccccc3c21)Nc1ccccc1F | 2.08% (inactive) | 
CN(C(=O)CSc1nnc(NC(=O)Nc2ccccc2)s1)c1ccccc1 | -3.45% (inactive) | 
O=[N+]([O-])c1ccc(F)cc1Oc1nc(-c2cccnc2)nc2ccccc12 | -16.4% (inactive) | 
COc1ccccc1C(c1nnnn1CC1CCCO1)N1CCN(c2ccccc2)CC1 (centres undefined) |  | 56.2 µM (active)
CCN(CCCNC(=O)Cn1ncc2c3ccccc3n(C)c2c1=O)Cc1ccccc1 | -2.02% (inactive) | 

SMILES | activity change, negative = inhibition | Potency
CCOc1ccc(-c2nonc2NC(=O)c2oc3ccc(CC)cc3c2C)cc1 | 45.4% (inactive) | 
CN(CC1CCCO1)S(=O)(=O)c1ccc(C(=O)Nc2ccc([N+](=O)[O-])cc2)cc1 (centres undefined) | -21.8% (inactive) | 
COc1ccc(OC)c(CNC(=O)CN2C(=O)CCn3nc(-c4cn(C)c5ccccc45)cc32)c1 | -33.4% (inactive) | 
COc1ccc(-c2nc3ccccc3c(=O)n2CCc2ccc(O)cc2)cc1 | -7.15% (inactive) | 
CC(=C1C(=O)c2ccccc2C1=O)N1CCN(c2ccccn2)CC1 | -6.35% (inactive) | 
O=C(/C=C/c1ccccc1)N1CCN(Cc2cc(=O)n3nc(-c4ccccc4F)sc3n2)CC1 | 3.61% (inactive) | 
O=C(CC(NCc1cccnc1)C(=O)O)Nc1ccc(O)cc1 (centres undefined) | -2.04% (inactive) | 
CC(NC(=O)c1ccco1)C(=O)Nc1nc(-c2ccccn2)cs1 (centres undefined) |  | 22.4 µM (active)
Cc1cc(=O)n2[nH]c(-c3cccc(Cl)c3)cc2n1 | -1.33% (inactive) | 
COc1cccc(C2Nc3cccc4cccc(c34)N2)c1 |  | 35.5 µM (active)
CCOC(=O)N1CCC(NC(=O)c2cnn(-c3cccc(C)c3)c2C2CCN(C(=O)OC(C)(C)C)CC2)CC1 | 8.59% [at 57.1 µM] (inactive) | 
CCN(C(=O)c1sc2cc(OC)ccc2c1Cl)c1ccccc1 | 31% (inactive) | 
Cc1ccc2c(=O)c(C(=O)c3cccc(Cl)c3)cn(CC(=O)NCc3ccccc3)c2n1 | 0.489% (inactive) | 
Cc1ccc(C(=O)Nc2c(C(=O)NC(C)(C)C)oc3ccccc23)cc1 | 11% [at 57.1 µM] (inactive) | 
COc1ccc(CCNC(=O)c2cc(=O)c3c(C)cc(C)cc3o2)cc1OC | -3.78% (inactive) | 
O=C(Nc1ccccc1)/C(=C\c1ccco1)NC(=O)c1ccco1 | -17.7% (inactive) | 
O=c1[nH]n(-c2ccc([N+](=O)[O-])cc2)c(=O)c2ccccc12 | 20.8% (inactive) | 
COCCCn1c(SCC(=O)NC2CCCC2)nnc1-c1ccccc1 | 4.71% (inactive) | 
CCN(CC)S(=O)(=O)c1ccc2c(c1)N(CC(=O)NCC(C)c1ccccc1)C(=O)CO2 (centres undefined) | -35.7% (inactive) | 
CCOC(=O)c1ccc(NC(=O)C2CCN(S(=O)(=O)c3ccc4c(c3)CCCC(=O)N4)CC2)cc1 | 4.44% [at 57.1 µM] (inactive) | 
O=[N+]([O-])c1cc(Br)c(O)c(/C=N/Nc2nc3ccccc3s2)c1 |  | 35.5 µM (active)
